Experimental data as given in PMC5540273 (PLoS ONE, 2017).

Assays:
Conditions in all cases: concentration: 1 μM,replicates: in singlicate; n = 1
CSNK1G1 = test system: CSNK1G1
CSNK1G2 = test system: CSNK1G2
CSNK1G3 = test system: CSNK1G3
CSNK2A1 = test system: CSNK2A1
CSNK2A2 = test system: CSNK2A2
CTK = test system: T1, CTK
T1 construct: gene MATK

DAPK1 = test system: DAPK1
DAPK2 = test system: DAPK2
DAPK3 = test system: DAPK3
DCAMKL1 = test system: T2, DCAMKL1
T2 construct: gene DCLK1

DCAMKL2 = test system: T3, DCAMKL2
T3 construct: gene DCLK2

DCAMKL3 = test system: T4, DCAMKL3
T4 construct: gene DCLK3

DDR1 = test system: DDR1
DDR2 = test system: DDR2
DLK = test system: T5, DLK
T5 construct: gene MAP3K12

DMPK2 = test system: T6, DMPK2
T6 construct: gene CDC42BPG

DMPK = test system: DMPK
DRAK1 = test system: T7, DRAK1
T7 construct: gene STK17A

DRAK2 = test system: T8, DRAK2
T8 construct: gene STK17B

DYRK1A = test system: DYRK1A
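Also: KINOMEscan kinase panel screen.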

| SMILES | %Inh (CSNK1G1) [%] | %Inh (CSNK1G2) [%] | %Inh (CSNK1G3) [%] | %Inh (CSNK2A1) [%] | %Inh (CSNK2A2) [%] | %Inh (CTK) [%] | %Inh (DAPK1) [%] | %Inh (DAPK2) [%] | %Inh (DAPK3) [%] | %Inh (DCAMKL1) [%] | %Inh (DCAMKL2) [%] | %Inh (DCAMKL3) [%] | %Inh (DDR1) [%] | %Inh (DDR2) [%] | %Inh (DLK) [%] | %Inh (DMPK2) [%] | %Inh (DMPK) [%] | %Inh (DRAK1) [%] | %Inh (DRAK2) [%] | %Inh (DYRK1A) [%] |
| --- | --- | --- | --- | --- | --- | --- | --- | --- | --- | --- | --- | --- | --- | --- | --- | --- | --- | --- | --- | --- |
| Nc1nccc(-c2ccc3c(N)n[nH]c3c2)n1 [GSK1034945] | 0 | 0 | 19 | 41 | 64 | 0 | 45 | 0 | 19 | 12 | 0 | 36 | 0 | 0 | 1 | 2 | 0 | 98.1 | 89 | 99.6 |
| CCn1c(-c2nonc2N)nc2cncc(Br)c21 [SB-738004] | 5 | 0 | 7 | 0 | 21 | 0 | 39 | 55 | 46 | 18 | 2 | 7 | 0 | 39 | 43 | 10 | 0 | 5 | 0 | 98 |
| NC(=O)Nc1sc(-c2ccc(F)cc2)cc1C(N)=O [GW789449] | 0 | 0 | 0 | 49 | 81 | 22 | 32 | 0 | 38 | 0 | 0 | 0 | 11 | 39 | 38 | 0 | 0 | 43 | 70 | 23 |
| c1ccc(Oc2ccc(Nc3ccnc4ccc(-c5ccccn5)cc34)cc2)cc1 [GW407034] | 11 | 0 | 10 | 0 | 14 | 0 | 0 | 0 | 5 | 9 | 0 | 0 | 14 | 0 | 49 | 15 | 0 | 0 | 0 | 24 |
| OCCn1cc(-c2cnc3nnn(Cc4ccc5ncccc5c4)c3n2)cn1 | 1 | 0 | 9 | 0 | 0 | 0 | 0 | 0 | 0 | 66 | 0 | 0 | 0 | 4 | 0 | 0 | 0 | 10 | 12 | 0 |
| COC(=O)Nc1nc2cc(Oc3ccc(NC(=O)Nc4cc(C(F)(F)F)ccc4Cl)cc3)ccc2[nH]1.Cl [GW697465] | 0 | 0 | 8 | 0 | 0 | 0 | 2 | 0 | 0 | 0 | 11 | 31 | 100 | 98.3 | 60 | 0 | 0 | 2 | 0 | 0 |
| CCNCC(Cc1ccccc1)NC(=O)c1cc(Br)c(-c2ccnc3[nH]ccc23)s1.Cl.Cl (centres unmarked) [GSK1383280] | 8 | 5 | 46 | 87 | 71 | 0 | 7 | 9 | 28 | 42 | 0 | 40 | 8 | 18 | 11 | 90 | 23 | 0 | 0 | 37 |
| O=C(Nc1ccc(Oc2ccc3nc(NC(=O)C4CC4)cn3n2)c(F)c1)c1cccn(-c2ccccc2)c1=O | 0 | 0 | 30 | 0 | 0 | 0 | 0 | 0 | 14 | 4 | 13 | 29 | 99.1 | 100 | 13 | 0 | 0 | 0 | 0 | 0 |
| CN(c1ccc2c(c1)nc(NCc1ccc(F)cc1)n2C)c1ccnc(Nc2ccc(CS(C)(=O)=O)cc2)n1.Cl [GW813244] | 0 | 6 | 0 | 0 | 24 | 14 | 5 | 7 | 0 | 28 | 0 | 0 | 98.4 | 100 | 0 | 0 | 0 | 15 | 7 | 0 |
| O=C(Nc1ccccc1)c1cccc(Oc2ccc3nccn3n2)c1 | 10 | 6 | 0 | 0 | 11 | 28 | 100 | 0 | 0 | 0 | 40 | 0 | 45 | 42 | 1 | 6 | 11 | 7 | 14 | 0 |
